Only some compounds are listed: those with a hit (about 1.4% of all), similar ones and a draw of the others.
IL-2 act: activates IL-2 in a cell-based reporter assay; 360,000 compounds, 0.065% hits; activation, % (series mostly up to about 46 µM); AID 652025; IL-2 activation reporter assay, cell-based qHTS; stimulated with anti-CD3/CD4/CD28 beads; in transgenic mouse T cells; in the data active = activation above about 50%; inconclusive = mostly about 30% to 49%
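Readout is EGFP and DsRed signal by fluorescent plate cytometry after 18 h at 37 degrees C. Transgenic mouse T cells (750/well) received compound for 60 min before bead stimulation (anti-CD3, anti-CD4, anti-CD28); memory T cells served as non-tolerant control.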
TCR act: T cell receptor activation | primary human leukocytes, anti-CD3, IL-2 HTRF, 48 h | Potency, µM (top dose mostly 9.22 µM), usual class: activators | 330,000 tested, under 10 active | AID 504894
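Compounds are tested in HTS on primary human leukocytes co-incubated with a-CD3 beads for 48 hr. IL-2 output is measured by time-resolved FRET.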
uPA surface inh: blocks generation of uPA at the cell surface. cell surface uPA generation assay, qHTS. Potency, µM (series often up to 38.3 µM), actives largely listed as inhibitors. 330,000 compounds, 0.31% hits. AID 540303; active = well fitted inhibition curve with a large enough effect; inconclusive = small, poorly fitted or top-dose-only effect; inactive = no such curve, though single readings can be large or run the other way; tested in mouse RAW 264.7 cells; also: nearly all actives have a fitted effect of over 55% in size
p53 reactivator: mutant p53 re-activation in reporter cells | Potency, µM (top dose mostly 92.2 µM), hits mostly activators | H1299 p53-A138V BP100-luciferase reporter, luminescence, 24 h | 320,000 compounds, 0.063% hits | AID 504706; also: nearly all actives have a fitted effect of over 45% in size
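H1299 (p53-null), stable ts p53-A138V + BP100-Luc; 1000 cells/well, Opti-MEM/10% FBS; cpd 4 pt, 1:5; 24 h, 37 deg C, 5% CO2; detection reagent 10 min RT; luminescence.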
BRCA1 expr up: increases BRCA1 expression; AID 624202; MCF7-BRCA1-FFLuc reporter, luminescence, 48 h; response scale: scaled: vehicle 0%, 10 µM genistein 100%; Potency, µM (highest dose often 46.1 µM), actives largely listed as activators; 380,000 compounds, 1.1% hits; also: nearly all actives have a fitted effect of over 80% in size
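MCF7 cells carrying a BRCA1-firefly luciferase reporter (2000 cells/well, phenol-red free MEM) were attached for 2 h at 37 °C, then given compounds for 48 h. Luminescence was read 15 min after luciferase reagent; activity normalized to genistein (10 microM) and DMSO.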
Large screens that a line does not name were inactive. Unless noted, calls follow the shape of the dose curve; as a rule, active = well fitted curve in the direction sought with a large enough effect; inconclusive = small, poorly fitted or top-dose-only effect, or another doubt; inactive = no such curve, though single readings can be large; an effect the other way counts as inactive or inconclusive.

CSc1ccc(/C=C/c2ccnc3ccccc23)cc1	BRCA1 expr up 4.47µM (no result: IL-2 act, TCR act, uPA surface inh, p53 reactivator)
Cc1ccc(CCNC(=O)CCCn2c(=O)c3ccccc3n(CC(=O)Nc3cc(Cl)ccc3C)c2=O)cc1	none (no result: IL-2 act, TCR act, uPA surface inh, p53 reactivator)
C(#Cc1ccccc1)Cn1nnc2ccccc21	p53 reactivator inconclusive, BRCA1 expr up 12.6µM
CCC1CCCCN1S(=O)(=O)c1ccc(NC(=O)C2CC(=O)N(C(C)(C)C)C2)cc1 (centres undefined)	BRCA1 expr up 11.2µM (no result: p53 reactivator)
Cc1cc(C)cc(N2C(=O)CSC23C(=O)N(CC(=O)NC2CCCCC2)c2ccccc23)c1 (centres undefined)	none (no result: IL-2 act, TCR act, uPA surface inh, p53 reactivator)
COc1ccc2cc(C(=O)NCCc3ccccc3)[nH]c2c1	BRCA1 expr up 4.47µM
O=C1NCCN/C1=C\C(=O)c1cccc(Br)c1	BRCA1 expr up 11µM
S=Cc1ccc(/C=C/c2ccnc3ccccc23)cc1	none (no result: IL-2 act, TCR act, uPA surface inh, p53 reactivator)
Cc1ccc(C(=O)c2sc(Nc3ccccc3)c(S(=O)(=O)c3ccccc3)c2N)c(C)c1	none (no result: IL-2 act, TCR act, uPA surface inh, p53 reactivator)
O=C(O)Cn1nnc2ccccc21	none
CCCCNc1c(-c2ccc(SC(C)CC)cc2)nc2ccccn12 (centres undefined)	uPA surface inh 2µM, p53 reactivator inconclusive
COc1ccc2c(c1)Sc1ccccc1N2	none
O=C(CSCc1cccc(F)c1)NCc1ccccc1	p53 reactivator inconclusive, BRCA1 expr up 11.2µM
COc1cc2c3nnc(-c4ccc(F)cc4)c-3cn(Cc3ccccc3)c2cc1OC	IL-2 act 199.2, p53 reactivator inconclusive
COc1ccc(-c2coc3cc(O)ccc3c2=O)cc1OC	p53 reactivator inconclusive, BRCA1 expr up inconclusive
COc1ccc(/[N+]([O-])=C/c2ccoc2)cc1	uPA surface inh inconclusive, p53 reactivator inconclusive, BRCA1 expr up 11.2µM
CCOc1ccccc1Oc1coc2cc(O)ccc2c1=O	p53 reactivator inconclusive
COc1cc2c(c(OC)c1OC)-c1c(cc3c(c1O)OCO3)C[C@@H](C)[C@@H](C)C2	uPA surface inh 11.2µM
CCCCc1nn2c(C)c(-c3ccc(OCC)cc3)nc2s1	none (no result: IL-2 act, TCR act, uPA surface inh, p53 reactivator)
O=C1C(Cl)=C(NCCc2ccccc2)C(=O)N1CCc1ccccc1	BRCA1 expr up 7.9µM
CCCN(CCC)C(=O)Cn1c(=O)n(-c2ccccc2)c(=O)c2c3c(sc21)CCCC3	none (no result: IL-2 act, TCR act, uPA surface inh, p53 reactivator)
Cc1ccc(/C=C/C(=O)Nc2ccc(N(C)C)cc2)o1	p53 reactivator inconclusive, BRCA1 expr up 3.98µM
CC1C/C(=C/c2ccncc2)C(=O)/C(=C/c2ccncc2)C1 (centres undefined)	uPA surface inh 3.5µM
C=C1C=C(C(F)F)n2ncc(C(=O)N3CCN(c4ccccn4)CC3)c2N1	none (no result: IL-2 act, TCR act, uPA surface inh, p53 reactivator)
COCCNc1c(-c2ccc(OC)c(OC)c2)nc2ccc(Cl)cn12	none
c1ccc(-c2cnc(-c3cccnc3)o2)cc1	p53 reactivator 25µM
O=c1ccccn1CCOc1ccccc1Cl	BRCA1 expr up 12.6µM
COc1ccc(N2CCN(C(=O)CCc3c(C)nc4c(-c5ccccc5)c(C)nn4c3C)CC2)cc1	none (no result: IL-2 act, TCR act, uPA surface inh, p53 reactivator)
COc1ccc2nc3sc(C(=O)N4CCN(c5ccc(F)cc5)CC4)cc3cc2c1	none (no result: IL-2 act, TCR act, uPA surface inh, p53 reactivator)
CCCN1CCC(=O)N(CCOc2ccccc2)CC1	none
O=C(COc1ncnc2cc(Cl)ccc12)c1ccc2c(c1)OCCO2	BRCA1 expr up 1.8µM
CCN(Cc1ccccc1)C(=O)Cn1c(=O)n(-c2cccc(C)c2)c(=O)c2c1c1cc(C)ccc1n2C	none (no result: IL-2 act, TCR act, uPA surface inh, p53 reactivator)
N/C(=N\OC(=O)CCCc1ccccc1)c1ccccn1	BRCA1 expr up 11.2µM
CCn1c(=O)cc(OCC(=O)N(C)c2cc(Cl)ccc2C)c2ccccc21	none (no result: IL-2 act, TCR act, uPA surface inh, p53 reactivator)
CCc1ccc(S(=O)(=O)N2CCN(c3ccc(Cl)c(Cl)c3)CC2)cc1	none (no result: IL-2 act, TCR act, uPA surface inh, p53 reactivator)
O=C(NC1CCCCCCC1)c1ccc(F)cc1	p53 reactivator inconclusive, BRCA1 expr up 2.82µM
CCc1ccc(Nc2n[n+](-c3ccccc3)c(-c3c(Cl)cccc3Cl)s2)cc1	uPA surface inh 12.6µM (no result: p53 reactivator)

Source: PubChem (National Center for Advancing Translational Sciences (NCATS))
